# According to PubChem BioAssay (NCATS):
# Records with an inconclusive call do not appear. Where a call stands in place of a potency, no number is given. Calls of active or inactive are those of the source. Calls follow the shape of the dose curve; as a rule, active = well fitted cell-killing curve with a large enough effect; inconclusive = small, poorly fitted or top-dose-only effect, or effect the other way; inactive = flat fitted curve, though single readings scatter.
# System: CAOV3
# Test: Primary qHTS to identify gynecologic anti-cancer compounds using libraries of approved drugs and bioactive compounds (AID 1345084); also: nearly all actives have a fitted effect of over 55% in size
# Conditions: Gynecologic cancer cell panel viability, ATPlite luminescence, 48 h; series mostly up to 57.5 µM
# Text: National Center for Advancing Translational Sciences [NCATS] Assay Overview: Chemotherapeutic drug responses vary from cancer to cancer and from patient to patient. These variations could be caused by a number of factors including patient genomic background, tumor mutations, tumor heterogeneity, and aspects of drug treatment. Chemotherapeutic drug resistance is also a common issue and can lead to ineffective treatment and patient death. Here we have profiled the cell killing effects of thousands of compounds to characterize the responses in three gynecological cancers, identify cancer-selective compounds, and understand the diversity of responses to these compounds from pan-cancer suppressors to single cell line selective compounds. In this assay, we screened a 7,914 compound drug library that included approved drug and bioactive compounds in six ovarian, three cervical, and […] placental cancer cell lines using the ATPlite assay for cell viability. […] The cervical cancer cell lines included HeLa, Ca Ski, and C-33 A. The placental cancer cell lines included JEG-3. HEK 293T cells were used as the control cell line to determine the selectivity index. ATPlite is a luminescence based assay reliant on the conversion of a luciferase substrate to light in the presence of ATP. As a cytotoxic compound will suppress growth and decrease the number of cells, the concentration of ATP will decrease, and less light signal will be detected in the well.
# Assay Protocol Summary: 1,000 cells in 4 uL of media were dispensed into white, solid bottom 1536-well plates using a Multidrop Combi (Thermo Scientific). The Assay plates were incubated for 16 hours at 37 C with 5% CO2 in assay plates, followed by the addition of 23 nL of DMSO or drug dissolved in DMSO. Each compound was assayed in five concentrations (0.092, 0.46, 2.3, 11.5, and 57.5 uM), using the automated Wako 1536 Pin Tool workstation and incubated at 37 C with 5% CO2 48 hours. 4 uL of ATPlite, the ATP monitoring reagent, was then added to the each well of the assay plates using the Multidrop Combi reagent dispenser followed by incubation for 15 minutes at room temperature. The resulting luminescence was measured using the ViewLux plate reader.
# Potency is read from the fitted curve at half-maximal effect.
Compound,"activity change, negative = cytotoxicity",Potency
C/C=C(\C)C(=O)OC1CC2C(CC=C3CC(OC4CC(OC)C(OC5CC(OC)C(OC6OC(C)C(OC7OC(CO)C(O)C(O)C7O)C(OC)C6O)C(C)O5)C(C)O4)CCC32C)C2(O)CCC(C(C)=O)C12C (stereo not given),5.78% [at 11.6 µM] (inactive),–
CN1[C@H]2C[C@H](OC(=O)[C@H](CO)c3ccccc3)C[C@@H]1[C@@H](O)C2,–,inactive
COC1CC(OC2CCC3(C=O)C(CCC4C3CCC3(C)C(C5=CC(=O)OC5)CCC43O)C2)OC(C)C1OC1OC(CO)C(O)C(O)C1O (stereo not given),–,631 nM (active)
COc1cc(C(=O)O[C@H]2[C@@H]3C=CO[C@@H](O[C@@H]4O[C@H](CO)[C@@H](O)[C@H](O)[C@H]4O)[C@@H]3[C@@]3(CO)O[C@@H]23)ccc1O,–,inactive
CC1C/C=C/C(O)C(O)CC/C=C/c2cc(O)cc(O)c2C(=O)O1 (stereo not given),–,inactive
OC1(c2ccc(Cl)cc2)c2ccccc2C2=NCCN21 (stereo not given),–,inactive
COC(=O)C12C(=O)C(C)(O)C(=O)C1(C)C(C)=CC1C34CCC(OC3=O)C(C)(CO)C4CCC12C (stereo not given),–,inactive
COC1CC(O[C@H]2CC[C@@]3(C)C(=CCC4C3C(O)[C@@H](O)[C@]3(C)[C@@H](C(C)=O)CC[C@]43O)C2)OC(C)C1OC1CC(OC)C(OC2OC(C)C(O)C(O)C2O)C(C)O1 (stereo not given in full),-3.8% [at 11.6 µM] (inactive),–
CC(=O)OC1CC(O)C(C)(C)C2CC(OC(C)=O)C3(C)C(CCC4(C)C(c5ccoc5)C(=O)C5OC543)C12C (stereo not given),–,inactive
C/C=C(\C)C(=O)O[C@H]1[C@H](OC(C)=O)[C@]2(CO)[C@H](O)[C@H](O)[C@]3(C)C(=CCC4[C@@]5(C)CC[C@H](O[C@@H]6O[C@H](C(=O)O)[C@@H](O)[C@H](O[C@@H]7OC[C@H](O)[C@H](O[C@@H]8OC[C@H](O)[C@H](O)[C@H]8O)[C@H]7O)[C@H]6O[C@@H]6O[C@H](CO)[C@@H](O)[C@H](O)[C@H]6O)C(C)(C)C5CC[C@]43C)[C@@H]2CC1(C)C (stereo not given in full),0.059% [at 6.55 µM] (inactive),–
C[C@@]12C[C@@H](c3ccoc3)OC(=O)C1CC[C@]1(C)[C@H]2[C@H]2C=C[C@]1(O)C(=O)O2 (stereo not given in full),–,inactive
C[C@@]1(C(=O)O)CC[C@]2(C)CC[C@]3(C)C4=CC(=O)c5cc(O)c(O)cc5[C@]4(C)CC[C@@]3(C)[C@@H]2C1,–,inactive
COCC1OC(=O)c2coc3c2C1(C)C1=C(C3=O)C2CCC(=O)C2(C)CC1O (stereo not given),–,inactive
CCc1c(C(=O)C(N)=O)c2c(OCC(=O)OC)cccc2n1Cc1ccccc1,–,inactive
Oc1ccc2c3c1O[C@H]1[C@H](N(CCCl)CCCl)CC[C@@]4(O)[C@@H](C2)N(CC2CC2)CC[C@]314,11.9% [at 11.6 µM] (inactive),–
C=C(CO)C(=O)O[C@H]1C/C(C)=C/CC/C(CO)=C/[C@H]2OC(=O)C(=C)[C@H]12,–,inactive
COc1cc2c(cc1OC)[C@@]13CCN4CC5=CCO[C@H]6CC(=O)N2[C@H]1[C@H]6[C@H]5C[C@H]43,–,inactive
CCOc1ccccc1-n1c(C(C)N2CCN(C(=O)COc3ccc(Cl)cc3)CC2)nc2ccccc2c1=O (stereo not given),–,inactive
COC1C(O)C(OC2CCC3(C=O)C(CCC4C3CCC3(C)C(C5=CC(=O)OC5)CCC43O)C2)OC(C)C1OC1OC(CO)C(O)C(O)C1O (stereo not given),–,2000 nM (active)
COC(=O)C1(C)CCC(O)C2(C)c3c(O)cc(C(C)C)cc3C(O)C(OC(C)=O)C12 (stereo not given),–,inactive

Compound,"activity change, negative = cytotoxicity",Potency
CC1=C2C[C@H]3[C@@H](CC=C4C[C@@H](O)CC[C@@]43C)[C@@H]2CC[C@]12O[C@@H]1C[C@H](C)CN[C@H]1[C@H]2C,–,inactive
CN(C)CCc1c[nH]c2ccc(CN3CCN(C)S3(=O)=O)cc12,–,inactive
CC12CCC3C(CCC4(O)CC(O)CCC34C=O)C1(O)CCC2C1=CC(=O)OC1 (stereo not given),–,2000 nM (active)
C[C@H]1C(=O)O[C@H]2[C@H](O)[C@]34C5OC(=O)[C@]3(O[C@@H]3OC(=O)[C@H](O)C34[C@H](C(C)(C)C)[C@H]5O)C12O (stereo not given in full),–,inactive
CCc1[nH]c2ccc(OC)cc2c1CCN(C)C,–,inactive
C[C@@](O)(COc1ccc(C#N)cc1)C(=O)Nc1ccc(C#N)c(C(F)(F)F)c1,–,inactive
Clc1ccc(OCC2=NCCN2)cc1Cl,–,inactive
CC(=O)O[C@H]1C[C@@H](OC(C)=O)C(C)(C)C2C[C@@H](O)[C@]3(C)C(CC[C@@]4(C)[C@H](C5=CC(=O)OC5O)C[C@H]5O[C@]543)[C@]21C (stereo not given in full),–,inactive
CC[C@H]1CN2CC[C@H]1C[C@H]2[C@H](O)c1ccnc2ccc(OC)cc12,–,inactive
CCCN1CCO[C@H]2c3cc(O)ccc3OC[C@@H]21,–,inactive
COC(=O)[C@@]12C(=O)C(C)C(=O)[C@]1(C)C(C)=C[C@H]1[C@]3(C=O)CC[C@H](OC(C)=O)C(C)(C)[C@H]3CC[C@@]12C (stereo not given in full),–,inactive
COC1CC(=O)C23C(=O)NC(CC(C)C)C2C(C)=C(C)C(OO)C3/C=C(\C)CCC(O)C1O (stereo not given),–,inactive
COc1cc(C)[nH]c(=O)c1CNC(=O)c1c(C)n([C@H](C)C2CCOCC2)c2ccccc12,–,inactive
CC(C)[C@@H](CN1CC[C@@](C)(c2cccc(O)c2)[C@@H](C)C1)NC(=O)[C@H]1Cc2ccc(O)cc2CN1,–,inactive
C/C=C(\C)C(=O)OC1CC2C(C)(C)OC(=O)CC(OC(C)=O)C2(C)C2CC(OC(=O)C(C)C)C3(C)C(c4ccoc4)CC4OC43C12C (stereo not given),–,inactive
CC(C)(C)c1cc(C(C)(C)C)c2c(c1)C(O)(C(F)(F)F)C(=O)O2 (stereo not given),–,inactive
C=CC(C)(C)c1[nH]c2cccc3c2c1C[C@@H]1[C@@H]3[C@@H](OC(C)=O)[C@H](C)CN1C,–,inactive
COC1=CC(=O)O[C@@H](/C=C/c2ccccc2)C1,–,inactive
CN1CCCC1CCOC(c1cc2nccc(C(=O)O)c2[nH]1)c1ccccc1Cl (stereo not given),–,inactive
CC1=CC2/C=C(\C)CCC(O)C3OC(C)(C)OC3CC(=O)OC23C(=O)NC(CC(C)C)C3C1C (stereo not given),–,inactive
